Measurements reported in PubChem BioAssay.
Activity calls are given as the source filed them.

Key:
[1] = binders of probe aFSTL3 on microarray, primary screen, stem cell growth factor project, biochemical, small-molecule microarray, fluorescence 635/667 (AID 1064); conditions: higher = more signal;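 also: measures binding of the biotinylated anti-FSTL3 antibody to printed compounds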
[2] = binders from COS7 lysate, DM2A8 probe, primary screen, torsin A project, cell lysate, small-molecule microarray, fluorescence 635/667 (AID 1065); conditions: higher = more signal, COS7 lysate expressing mutant human TOR1A
[3] = binders of probe aFGF2 on microarray, primary screen, stem cell growth factor project, biochemical, small-molecule microarray, fluorescence 635/667 (AID 1067); conditions: higher = more signal;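 also: measures binding of biotinylated aFGF2 protein to printed compounds on slides; z-score merges feature fluorescence and signal-to-noise across triplicate slides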
[4] = binders of probe aFGF10 on microarray, primary screen, stem cell growth factor project, biochemical, small-molecule microarray, fluorescence 635/667 (AID 1071); conditions: higher = more signal;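 also: score merges 667 nm spot intensity and signal to noise from triplicate slides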
[5] = target: Neurogenic locus notch homolog protein 2 (Homo sapiens) (UniProt Q04721); experiment: Notch2 binders on small-molecule microarrays, primary screen, biochemical, small-molecule microarray, 635 nm fluorescence, stem cell growth factors (AID 1073); conditions: Notch2 binding, higher = more signal
Neurogenic locus notch homolog protein 2 (Homo sapiens), sequence (Q04721 whole entry, looked up, canonical isoform): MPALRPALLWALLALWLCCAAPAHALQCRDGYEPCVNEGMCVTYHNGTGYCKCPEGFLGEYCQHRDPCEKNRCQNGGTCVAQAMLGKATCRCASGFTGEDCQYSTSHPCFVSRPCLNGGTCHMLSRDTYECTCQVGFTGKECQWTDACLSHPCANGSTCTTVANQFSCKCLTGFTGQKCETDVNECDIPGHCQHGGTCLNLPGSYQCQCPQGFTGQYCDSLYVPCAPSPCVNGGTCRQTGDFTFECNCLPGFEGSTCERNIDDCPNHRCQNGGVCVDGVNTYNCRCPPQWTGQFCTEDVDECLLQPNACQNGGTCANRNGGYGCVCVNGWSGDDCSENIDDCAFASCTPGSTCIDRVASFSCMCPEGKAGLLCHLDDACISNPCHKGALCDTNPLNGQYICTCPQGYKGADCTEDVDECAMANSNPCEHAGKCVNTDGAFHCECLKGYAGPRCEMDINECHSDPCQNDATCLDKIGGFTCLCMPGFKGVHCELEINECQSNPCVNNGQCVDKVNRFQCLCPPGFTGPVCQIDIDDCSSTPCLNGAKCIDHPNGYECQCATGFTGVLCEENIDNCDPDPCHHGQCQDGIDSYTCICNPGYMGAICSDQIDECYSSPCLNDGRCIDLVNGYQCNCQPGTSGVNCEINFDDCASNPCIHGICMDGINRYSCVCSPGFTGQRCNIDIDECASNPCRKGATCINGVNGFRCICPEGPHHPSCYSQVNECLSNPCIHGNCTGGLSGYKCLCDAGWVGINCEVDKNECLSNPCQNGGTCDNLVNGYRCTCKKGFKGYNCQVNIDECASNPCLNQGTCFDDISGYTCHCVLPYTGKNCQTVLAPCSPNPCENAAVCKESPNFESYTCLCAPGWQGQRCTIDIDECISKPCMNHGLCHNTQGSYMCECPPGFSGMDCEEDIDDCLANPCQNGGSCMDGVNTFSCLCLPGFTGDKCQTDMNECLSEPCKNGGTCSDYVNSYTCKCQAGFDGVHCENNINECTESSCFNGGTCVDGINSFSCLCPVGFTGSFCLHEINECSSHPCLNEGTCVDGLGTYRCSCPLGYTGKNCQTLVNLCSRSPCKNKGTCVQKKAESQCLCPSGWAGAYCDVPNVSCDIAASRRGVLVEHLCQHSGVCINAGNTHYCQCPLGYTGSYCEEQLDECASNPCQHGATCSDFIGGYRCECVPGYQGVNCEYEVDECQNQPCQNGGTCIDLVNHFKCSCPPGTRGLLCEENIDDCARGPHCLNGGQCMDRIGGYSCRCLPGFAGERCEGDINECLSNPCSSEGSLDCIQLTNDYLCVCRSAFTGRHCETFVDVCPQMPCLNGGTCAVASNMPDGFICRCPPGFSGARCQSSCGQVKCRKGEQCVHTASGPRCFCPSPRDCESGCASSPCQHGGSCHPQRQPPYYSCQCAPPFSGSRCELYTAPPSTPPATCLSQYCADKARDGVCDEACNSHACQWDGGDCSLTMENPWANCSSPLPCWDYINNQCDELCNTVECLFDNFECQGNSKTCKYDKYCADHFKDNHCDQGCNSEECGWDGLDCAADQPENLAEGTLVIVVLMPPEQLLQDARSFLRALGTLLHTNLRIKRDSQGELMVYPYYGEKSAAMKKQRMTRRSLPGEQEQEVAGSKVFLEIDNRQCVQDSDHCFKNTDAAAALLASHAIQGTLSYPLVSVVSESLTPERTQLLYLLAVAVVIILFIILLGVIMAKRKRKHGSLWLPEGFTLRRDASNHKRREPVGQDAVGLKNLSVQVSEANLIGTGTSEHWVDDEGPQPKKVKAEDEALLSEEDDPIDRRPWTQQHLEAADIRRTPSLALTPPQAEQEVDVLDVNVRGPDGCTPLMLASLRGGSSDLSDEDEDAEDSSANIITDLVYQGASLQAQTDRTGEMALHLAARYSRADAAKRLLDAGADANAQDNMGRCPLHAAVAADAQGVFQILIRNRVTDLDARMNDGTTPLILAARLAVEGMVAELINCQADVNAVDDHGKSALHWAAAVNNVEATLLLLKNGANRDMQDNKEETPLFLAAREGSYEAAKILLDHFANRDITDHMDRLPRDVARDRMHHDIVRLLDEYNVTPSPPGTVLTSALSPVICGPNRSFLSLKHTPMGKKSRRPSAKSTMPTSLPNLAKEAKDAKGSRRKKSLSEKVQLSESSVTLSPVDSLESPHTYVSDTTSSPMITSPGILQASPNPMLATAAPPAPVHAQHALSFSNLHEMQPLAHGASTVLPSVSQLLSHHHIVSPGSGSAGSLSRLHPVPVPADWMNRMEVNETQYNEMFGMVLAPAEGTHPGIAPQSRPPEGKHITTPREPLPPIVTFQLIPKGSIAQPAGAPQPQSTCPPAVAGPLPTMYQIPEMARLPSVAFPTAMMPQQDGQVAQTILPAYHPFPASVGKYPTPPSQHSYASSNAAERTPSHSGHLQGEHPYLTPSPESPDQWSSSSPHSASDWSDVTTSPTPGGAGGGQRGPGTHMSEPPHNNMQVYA

[6] = target: Pro-neuregulin-1, membrane-bound isoform (Homo sapiens) (UniProt Q02297); experiment: NRG1 binders on small-molecule microarrays, primary screen, psychiatric disease protein project, biochemical, small-molecule microarray, fluorescence 635/667 (AID 1075); conditions: NRG1 binding, 635 nm fluorescence, higher = more signal;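 also: score combines 667 nm spot fluorescence with signal to noise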
Pro-neuregulin-1, membrane-bound isoform (Homo sapiens), sequence (Q02297 whole entry, looked up, the tested form may be a part, canonical isoform): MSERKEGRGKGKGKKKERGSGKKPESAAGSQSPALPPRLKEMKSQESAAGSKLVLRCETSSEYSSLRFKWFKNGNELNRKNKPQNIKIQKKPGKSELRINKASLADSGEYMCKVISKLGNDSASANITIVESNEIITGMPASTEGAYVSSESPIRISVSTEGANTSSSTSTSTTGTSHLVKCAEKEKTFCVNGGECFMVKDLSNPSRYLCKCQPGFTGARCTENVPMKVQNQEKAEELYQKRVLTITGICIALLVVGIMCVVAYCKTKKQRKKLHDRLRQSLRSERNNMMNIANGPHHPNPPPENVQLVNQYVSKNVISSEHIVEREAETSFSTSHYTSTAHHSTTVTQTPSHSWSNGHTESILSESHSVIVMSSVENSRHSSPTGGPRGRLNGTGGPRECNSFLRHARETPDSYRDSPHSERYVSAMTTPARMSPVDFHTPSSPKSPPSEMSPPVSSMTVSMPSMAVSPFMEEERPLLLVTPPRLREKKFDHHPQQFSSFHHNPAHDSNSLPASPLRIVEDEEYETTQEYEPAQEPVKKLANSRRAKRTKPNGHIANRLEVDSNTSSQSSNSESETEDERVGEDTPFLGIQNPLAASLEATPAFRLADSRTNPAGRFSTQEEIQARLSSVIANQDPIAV

[7] = system: Neuregulin-1 EGF-like domain; experiment: binders of neuregulin-1 EGF-like domain, primary screen, biochemical, small-molecule microarray, 635 nm fluorescence (AID 1081); conditions: small-molecule microarray binding, higher = more signal;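 also: binding of the protein to compounds printed on small-molecule microarray slides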
[8] = FRG1 promoter luciferase signal modulators, primary screen, FRG1 inhibition for FSHD, cell-based, C2C12 myotubes, firefly/Renilla luciferase, luminescence (AID 1084); conditions: higher = more signal, called active from +8 up or from −8 down
[9] = binders of probe aFST on microarray, primary screen, stem cell growth factor project, biochemical, small-molecule microarray, fluorescence 635/667 (AID 1086); conditions: higher = more signal;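 also: score merges 667 nm fluorescence with signal-to-noise of each printed compound spot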
[10] = binders of probe aHhip on microarray, primary screen, stem cell growth factor project, biochemical, small-molecule microarray, fluorescence 635/667 (AID 1087); conditions: higher = more signal;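 also: score merges spot fluorescence at 667nm with spot signal to noise ratio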

SMILES: CC1CC/C=C\[C@H]2OC34C=CCN(Cn5nnc6ccccc65)C(=O)[C@H]3N(CCO)C(=O)[C@@H]4C2C(=O)O1 (stereo not given in full)
- composite z-score [1]: 0.398
- composite z-score [2]: 1.96
- composite z-score [3]: -0.0778
- composite z-score [4]: -0.181
- composite z-score [5]: -1.29
- composite z-score [6]: 1.52
- composite z-score [7]: 1.43
- z-score [8]: -0.203 (inactive)
- composite z-score [9]: -0.655
- composite z-score [10]: -0.0324

SMILES: COc1ccc([Si](C)(C)[C@H]2[C@H](CC(=O)N3CCC[C@H]3CO)O[C@@]3(C(=O)N(Cc4cccc(N5C(=O)COc6ccccc65)c4)c4ccccc43)[C@@H]2C)cc1
- composite z-score [1]: -0.126
- composite z-score [2]: 0.149
- composite z-score [3]: -0.0148
- composite z-score [4]: 0.893
- composite z-score [5]: 0.308
- composite z-score [6]: 0.563
- composite z-score [7]: 0.983
- z-score [8]: -4.78 (inactive)
- composite z-score [9]: -0.0678
- composite z-score [10]: -0.0994

SMILES: COC(=O)[C@H](C)NC(=O)CCC1CC(OC(=O)NCc2cccc3ccccc23)CC2(CCCC(COC(=O)NCC3CCCCC3)O2)O1 (stereo not given in full)
- composite z-score [1]: -0.641
- composite z-score [2]: 0.585
- composite z-score [3]: -0.0775
- composite z-score [4]: 0.406
- composite z-score [5]: 1.34
- composite z-score [6]: 1.06
- composite z-score [7]: 1.16
- z-score [8]: 0.619 (inactive)
- composite z-score [9]: 0.715
- composite z-score [10]: 0.21

SMILES: CC(CCC(=O)OC[C@H]1O[C@H](C#Cc2ccccc2)C=C[C@@H]1Oc1ccc(C)cc1)=NOC[C@@H](O)[C@H]1O[C@@H]2OC(C)(C)O[C@@H]2[C@H]1O
- composite z-score [1]: -0.378
- composite z-score [2]: -0.587
- composite z-score [3]: -0.229
- composite z-score [4]: -0.44
- composite z-score [5]: -0.836
- composite z-score [6]: -0.116
- composite z-score [7]: -0.0458
- z-score [8]: 0.0054 (inactive)
- composite z-score [9]: -0.865
- composite z-score [10]: -0.172

SMILES: CO[C@@H]1COC(=O)CC=C[C@@H](C)[C@@H]2C=C[C@H](O)[C@@H](COC(=O)CCC[C@H]1C)O2
- composite z-score [1]: -0.29
- composite z-score [2]: 1.11
- composite z-score [3]: -0.146
- composite z-score [4]: -0.14
- composite z-score [5]: -0.117
- composite z-score [6]: -0.582
- composite z-score [7]: -0.167
- z-score [8]: -0.414 (inactive)
- composite z-score [9]: 0.246
- composite z-score [10]: -0.261

SMILES: CC1(C)OCC(C(O)C2=CCCCC2=O)CO1 (stereo not given)
- composite z-score [1]: -0.495
- composite z-score [2]: 0.547
- composite z-score [3]: -0.0607
- composite z-score [4]: 0.54
- composite z-score [5]: 0.214
- composite z-score [6]: 0.366
- composite z-score [7]: 0.979
- z-score [8]: 0.119 (inactive)
- composite z-score [9]: 0.753
- composite z-score [10]: 0.065

SMILES: COC(=O)[C@]1(CO)N=C(c2ccc(OCCCO)cc2)O[C@@H]1c1ccccc1N=[N+]=[N-]
- composite z-score [1]: 0.0947
- composite z-score [2]: 0.525
- composite z-score [3]: -0.0614
- composite z-score [4]: -0.0477
- composite z-score [5]: 0.01
- composite z-score [6]: 1.25
- composite z-score [7]: 0.938
- z-score [8]: 2.29 (inactive)
- composite z-score [9]: 0.138
- composite z-score [10]: -0.39

SMILES: COC(=O)[C@@H]1CC[C@H](C)[C@@H](c2ccc(C)cc2)N1C(=O)c1ccc(C=NOC(C)CN2CCCCc3nc(C)c(C)cc32)cc1 (stereo not given in full)
- composite z-score [1]: 0.145
- composite z-score [2]: -0.859
- composite z-score [3]: -0.0959
- composite z-score [4]: 0.233
- composite z-score [5]: -0.199
- composite z-score [6]: 0.131
- composite z-score [7]: 0.312
- z-score [8]: 0.204 (inactive)
- composite z-score [9]: 0.165
- composite z-score [10]: 0.226

SMILES: COc1ccc(CCNC(=O)[C@@H]2c3ccccc3C(=O)N(c3ccc(C)cn3)[C@H]2c2ccc(CO)cc2)cc1
- composite z-score [1]: 1.18
- composite z-score [2]: -0.793
- composite z-score [3]: -0.189
- composite z-score [4]: -0.715
- composite z-score [5]: -1.85
- composite z-score [6]: -1.13
- composite z-score [7]: 1.2
- z-score [8]: 0.379 (inactive)
- composite z-score [9]: -0.57
- composite z-score [10]: -0.0994

SMILES: Cc1ccc(F)cc1S(=O)(=O)N[C@@H]1CCN(Cc2ccc(CC(C)C)cc2)C1
- composite z-score [1]: -0.433
- composite z-score [2]: 0.172
- composite z-score [3]: -0.214
- composite z-score [4]: -0.613
- composite z-score [5]: -0.613
- composite z-score [6]: -0.0721
- composite z-score [7]: -0.197
- z-score [8]: -1.06 (inactive)
- composite z-score [9]: -0.493
- composite z-score [10]: -0.249

SMILES: COc1ccc(O[C@@H]2[C@H](O)CO[C@H]2C=CC#Cc2ccccc2)cc1
- composite z-score [1]: -0.389
- composite z-score [2]: 0.511
- composite z-score [3]: -0.159
- composite z-score [4]: 0.0175
- composite z-score [5]: -0.22
- composite z-score [6]: 0.068
- composite z-score [7]: -0.203
- z-score [8]: -0.606 (inactive)
- composite z-score [9]: -0.182
- composite z-score [10]: -0.0237

SMILES: COCCOC(=O)N1C(=O)[C@@]2(c3cc(C#CCNC(N)=O)ccc31)[C@H](c1ccccc1OCCO)N1[C@H](c3ccccc3)[C@H](c3ccccc3)OC(=O)[C@H]1[C@@H]2C(=O)N1CCN(c2ncccn2)CC1
- composite z-score [1]: 0.202
- composite z-score [2]: 1
- composite z-score [3]: 0.0019
- composite z-score [4]: 1.15
- composite z-score [5]: 1.27
- composite z-score [6]: 1.27
- composite z-score [7]: 0.955
- z-score [8]: -1.69 (inactive)
- composite z-score [9]: 0.141
- composite z-score [10]: -0.0618

SMILES: CCOC(=O)[C@H](CC(C)C)NC(=O)CCC1CC(OC(=O)NCc2cccc3ccccc23)CC2(CCCC(COC(=O)NCCN3CCOCC3)O2)O1 (stereo not given in full)
- composite z-score [1]: -0.589
- composite z-score [2]: 0.393
- composite z-score [3]: -0.0788
- composite z-score [4]: 0.497
- composite z-score [5]: 0.999
- composite z-score [6]: 0.442
- composite z-score [7]: 0.983
- z-score [8]: 0.986 (inactive)
- composite z-score [9]: 0.112
- composite z-score [10]: 0.0176

SMILES: CC(C)N1CC=CC23O[C@@H]4C=CCCOC(=O)C4[C@H]2C(=O)N(CCCCCCO)[C@@H]3C1=O (stereo not given in full)
- composite z-score [1]: 0.487
- composite z-score [2]: -1.93
- composite z-score [3]: -0.141
- composite z-score [4]: -0.671
- composite z-score [5]: -1.17
- composite z-score [6]: 1.2
- composite z-score [7]: 0.896
- z-score [8]: -0.121 (inactive)
- composite z-score [9]: -0.357
- composite z-score [10]: -0.236

SMILES: O=C1O[C@@H](c2ccccc2)[C@@H](c2ccccc2)N2[C@@H](c3ccc(OCCO)cc3)[C@]3(C(=O)Nc4ccc(C#CCCO)cc43)[C@@H](C(=O)N3CCCCCCC3)[C@H]12
- composite z-score [1]: 3.26
- composite z-score [2]: 2.28
- composite z-score [3]: 0.702
- composite z-score [4]: 1.12
- composite z-score [5]: 1.36
- composite z-score [6]: 2.02
- composite z-score [7]: 1.18
- z-score [8]: -1.99 (inactive)
- composite z-score [9]: 3.04
- composite z-score [10]: 2.53

SMILES: C=CC[C@@H]1C=C[C@H](ON=C[C@@H](OC)[C@H](C)C=CCC(=O)OC)[C@@H](CO)O1
- composite z-score [1]: -0.147
- composite z-score [2]: 0.827
- composite z-score [3]: -0.0493
- composite z-score [4]: 0.223
- composite z-score [5]: -0.203
- composite z-score [6]: 0.161
- composite z-score [7]: 0.528
- z-score [8]: 0.813 (inactive)
- composite z-score [9]: 0.0886
- composite z-score [10]: -0.0346

SMILES: C=CC[C@@H]1C=C[C@H](ON=Cc2ccc(C(=O)N3[C@H](c4ccc(C)cc4)[C@@H](C)CC[C@H]3C(=O)OC)cc2)[C@@H](CO)O1
- composite z-score [1]: -0.482
- composite z-score [2]: 0.835
- composite z-score [3]: -0.0687
- composite z-score [4]: 0.304
- composite z-score [5]: 0.842
- composite z-score [6]: 0.0373
- composite z-score [7]: 0.586
- z-score [8]: 0.274 (inactive)
- composite z-score [9]: 0.108
- composite z-score [10]: -0.0994
